# Results reported in PubChem BioAssay (NCATS).
# Values joined by “and” are separate entries in the source; they are usually repeats but may differ in a detail not shown here. Equal values may be shown once. Records with an inconclusive call do not appear. Unmarked numbers belong to inactive results. Active and inactive are the calls of the source. Calls come from the whole dose curve; as a rule, active = well fitted curve in the direction sought with a large enough effect; inconclusive = small, poorly fitted or top-dose-only effect, or another doubt; inactive = no such curve, though single readings can be large; an effect the other way counts as inactive or inconclusive.
# Legend:
# [1] = molecular target: Cellular tumor antigen p53 (Homo sapiens) (UniProt P04637); test: Primary qHTS for small molecule compounds that upregulate eGFP-tagged delta133p53alpha (in N-terminal) cells. (AID 2060322); conditions: NCI-H358 eGFP-delta133p53alpha fluorescence, 24 h; activation: stronger effect = higher value; note: nearly all actives have a fitted effect of over 75% in size; note: potency is the fitted concentration of half-maximal effect;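 for activation: series mostly up to about 56 µM; 0% = DMSO vehicle and 100% = reference activator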
# Summary of the method: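 NCI-H358 cells pre-induced 24 h with 10 ng/ml doxycycline to express N-terminal eGFP-delta133p53alpha, then dosed 24 h at 37C without doxycycline; fixed, Hoechst-stained, GFP intensity by laser scanning cytometry, normalized to DMSO (0%) and 57.5 uM 5-azacytidine (100%).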
# [2] = molecular target: Aldehyde dehydrogenase, mitochondrial (Homo sapiens) (UniProt P05091); test: qHTS for Inhibitors of the Aldehyde Dehydrogenase Family (ALDH2) Primary screen (AID 2061308);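 note: plate controls were vehicle for no effect and reference inhibitor for full effect; nearly all actives have a fitted effect of over 55% in size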
# [3] = molecular target: Retinaldehyde dehydrogenase 3 (Homo sapiens) (UniProt P47895); test: qHTS for Inhibitors of the Aldehyde Dehydrogenase Family (ALDH1A3) Primary screen (AID 2061315);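 note: plate controls were DMSO vehicle for no effect and reference inhibitor for full effect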
# [4] = BET inhibitor-based combinations targeting novel dependencies in MECOM-rearranged (r) AML: AML-194 cell line (AID 2202237; note: nearly all actives have a fitted effect of over 40% in size; note: potency is the fitted concentration of half-maximal effect)
# Summary of the method: (§1)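 Viability of cells (500 per well) is scored by luminescent CellTiter-Glo at 48 hr post-dosing. Eleven-point titrations are normalized to DMSO and empty controls and reduced to AUC values.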
# [5] = BET inhibitor-based combinations targeting novel dependencies in MECOM-rearranged (r) AML: SET-2 cell line (AID 2202231); conditions: SET-2 AML cells viability, CellTiter-Glo luminescence, 48 h; viability: stronger effect = lower value, concentration not given here; note: nearly all actives have a fitted effect of over 35% in size; note: potency is the fitted concentration of half-maximal effect;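 for viability: plate controls were DMSO treated cells for no effect and wells without cells for full effect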
# Summary of the method: as §1
# [6] = BET inhibitor-based combinations targeting novel dependencies in MECOM-rearranged (r) AML: OCI-AML3 cell line (AID 2202232); conditions: Potency: OCI-AML3 viability; note: nearly all actives have a fitted effect of over 35% in size; note: potency is the fitted concentration of half-maximal effect
# Summary of the method: as §1
# [7] = BET inhibitor-based combinations targeting novel dependencies in MECOM-rearranged (r) AML: MV-4-11 cell line (AID 2202233); note: nearly all actives have a fitted effect of over 45% in size; note: potency is the fitted concentration of half-maximal effect
# Summary of the method: (§2)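 Using pin-tool transfer, drugs were added in 11 doses to cells (500/well), incubated 48 hr, and assessed with CellTiter-Glo. Z-AUC is a mean-centring transformation applied separately to each screened line.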
# [8] = BET inhibitor-based combinations targeting novel dependencies in MECOM-rearranged (r) AML: HNT-34 cell line (AID 2202234); note: nearly all actives have a fitted effect of over 35% in size; note: potency is the fitted concentration of half-maximal effect
# Summary of the method: as §2
# [9] = BET inhibitor-based combinations targeting novel dependencies in MECOM-rearranged (r) AML: UCSD-AML1 cell line (AID 2202235); note: nearly all actives have a fitted effect of over 40% in size; note: potency is the fitted concentration of half-maximal effect
# Summary of the method: as §2
# [10] = BET inhibitor-based combinations targeting novel dependencies in MECOM-rearranged (r) AML: AML-191 cell line (AID 2202236; note: nearly all actives have a fitted effect of over 35% in size; note: potency is the fitted concentration of half-maximal effect)
# Summary of the method: as §1
# Chain of Cellular tumor antigen p53 (Homo sapiens) (P04637 whole entry, looked up): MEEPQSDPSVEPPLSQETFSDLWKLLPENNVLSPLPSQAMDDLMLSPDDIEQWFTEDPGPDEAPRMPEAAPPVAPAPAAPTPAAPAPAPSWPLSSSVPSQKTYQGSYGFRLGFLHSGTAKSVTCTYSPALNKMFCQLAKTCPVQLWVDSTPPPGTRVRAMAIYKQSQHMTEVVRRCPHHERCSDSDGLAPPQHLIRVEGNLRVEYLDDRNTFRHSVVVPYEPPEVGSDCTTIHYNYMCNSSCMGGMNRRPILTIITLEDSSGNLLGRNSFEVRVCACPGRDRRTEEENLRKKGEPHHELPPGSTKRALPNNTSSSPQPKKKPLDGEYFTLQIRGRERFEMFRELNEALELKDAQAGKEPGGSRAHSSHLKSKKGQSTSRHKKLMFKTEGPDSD
structure (smiles),measurement,setting,value
O=C(NC[C@H]1CN(c2ccc(N3CCOCC3=O)cc2)C(=O)O1)c1ccc(Cl)s1,activation,[1],5.25%
same,Potency,[2],inactive
same,Potency,[3],inactive
CCCCCc1ccc(/C=C/C(=O)Nc2cc(Cl)ccc2C(=O)O)cc1,activation,[1],-1%
same,Potency,[2],inactive
same,Potency,[3],inactive
C=C1CC[C@@H]2[C@](C)(CO)[C@H](O)CC[C@@]2(C)[C@@H]1C/C=C1/C(=O)OCC1O (stereo partly drawn),Potency,[1],23.9 µM (active)
same,Potency,[2],inactive
same,Potency,[3],inactive
Cc1ccccc1C(=O)Nc1ccc(C(=O)N2CCC[C@@H](O)c3cc(Cl)ccc32)c(C)c1,activation,[1],0%
same,Potency,[2],inactive
same,Potency,[3],inactive
CC(=O)/C=C/[C@H]1[C@](C)(O)[C@@H](O)[C@H](OC(C)=O)C2C(C)(C)CCC[C@@]21C (stereo partly drawn),activation,[1],-2.68%
same,Potency,[2],inactive
same,Potency,[3],inactive
COc1cccc(Cn2ncc3c4sc(S(C)=O)cc4n(C)c3c2=O)c1 (stereo not drawn),activation,[1],7.67%
same,Potency,[2],inactive
same,Potency,[3],inactive
C[C@@H]1CCCN1CCc1cc2cc(-c3ccc(C#N)cc3)ccc2o1,activation,[1],-11.5%
same,Potency,[2],inactive
same,Potency,[3],inactive
CCN(CCN(C)C)C(=O)CNCc1cc(C(N)=O)ccn1,activation,[1],-3.67%
same,Potency,[2],inactive
same,Potency,[3],inactive
CC(C)=CCC[C@](C)(O[C@@H]1O[C@H](CO[C@@H]2O[C@@H](CO)[C@H](O)[C@H]2O[C@@H]2OC[C@@H](O)[C@H](O)[C@H]2O)[C@@H](O)[C@H](O)[C@H]1O)[C@H]1CC[C@]2(C)[C@@H]1[C@H](O)CC1[C@@]3(C)CC[C@H](O[C@@H]4O[C@H](CO)[C@@H](O)[C@H](O)[C@H]4O[C@@H]4O[C@H](CO)[C@@H](O)[C@H](O)[C@H]4O)C(C)(C)C3CC[C@]12C (stereo partly drawn),activation,[1],-6.87%
same,"activity change, negative = inhibition",[2],1.66% [at 11.2 µM]
same,"activity change, negative = inhibition",[3],19.1% [at 11.2 µM]
Cc1c(CN2CCN(C(=O)C(C)O)CC2)sc2c(N3CCOCC3)nc(-c3cnc(N)nc3)nc12 (stereo not drawn),Potency,[1],12 µM (active)
same,Potency,[2],inactive
same,Potency,[3],inactive
C/C(=C\CCC(C)CCO)C(=O)O[C@@H]1[C@@H](O)[C@H](OC2OC=C(C(=O)O)C3CCC(C)(O)C23)O[C@H](CO)[C@H]1O (stereo partly drawn),activation,[1],13.4%
same,Potency,[2],inactive
same,Potency,[3],inactive
COC1C(CO)OC(n2cnc3c(=O)[nH]cnc32)C1O (stereo not drawn),activation,[1],-12.2%
same,Potency,[2],inactive
same,Potency,[3],inactive
C[C@@H]1C(=O)O[C@H]2CC34[C@H]5C[C@@H](C(C)(C)C)C36[C@@H](OC(=O)[C@@H]6O)O[C@@]4(C(=O)O5)[C@]21O (stereo partly drawn),activation,[1],19.1%
same,Potency,[2],inactive
same,Potency,[3],inactive
CC(=O)OC[C@]12[C@H](OC(C)=O)[C@H](OC(=O)c3ccccc3)[C@@H]3[C@@H](OC(C)=O)[C@]1(OC3(C)C)[C@H](C)C[C@H](OC(C)=O)[C@@H]2OC(=O)c1ccccc1,activation,[1],3.05%
same,Potency,[2],inactive
same,Potency,[3],inactive
CN(C)C/C=C/C(=O)Nc1ccc(C(=O)Nc2cccc(Nc3ncc(Cl)c(-c4c[nH]c5ccccc45)n3)c2)cc1,Potency,[4],0.296 µM (active)
CS(=O)(=O)c1ccc(C(=O)Nc2ccc(Cl)c(-c3ccccn3)c2)c(Cl)c1,activation,[1],-14.7% and -1.91%
same,Potency,[2],inactive
same,Potency,[3],inactive
same,viability,[5],106%
same,Potency,[6],inactive
same,Potency,[7],inactive
same,Potency,[8],inactive
same,Potency,[9],inactive
same,Potency,[10],inactive
same,Potency,[4],inactive
CCCC(CCC)C(=O)Nc1ccn([C@@H]2O[C@H](CO)[C@@H](O)C2(F)F)c(=O)n1,activation,[1],-16.2%
same,Potency,[2],inactive
same,Potency,[3],inactive
same,Potency,[5],3.72 µM (active)
same,Potency,[6],0.934 µM (active)
same,Potency,[7],1.05 µM (active)
same,Potency,[8],4.68 µM (active)
same,Potency,[9],4.17 µM (active)
same,Potency,[10],2.35 µM (active)
same,Potency,[4],2.63 µM (active)
COc1cc2ncnc(Nc3ccc(F)c(Cl)c3)c2cc1NC(=O)/C=C/CN1CCCCC1,Potency,[1],9.53 µM (active)
same,Potency,[2],inactive
same,Potency,[3],inactive
same,Potency,[5],8.33 µM (active)
same,Potency,[6],5.9 µM (active)
same,Potency,[7],2.95 µM (active)
same,Potency,[8],3.72 µM (active)
same,Potency,[9],8.33 µM (active)
same,Potency,[10],7.42 µM (active)
same,Potency,[4],8.33 µM (active)
O=C1NC(=O)C(c2cnc3ccccn23)=C1c1cn2c3c(cc(F)cc13)CN(C(=O)N1CCCCC1)CC2,Potency,[1],30.1 µM (active)
same,Potency,[2],inactive
same,Potency,[3],inactive
same,Potency,[5],0.0417 µM (active)
same,Potency,[6],2.95 µM (active)
same,Potency,[7],0.186 µM (active)
same,Potency,[8],0.0661 µM (active)
same,Potency,[9],1.66 µM (active)
same,Potency,[10],0.662 µM (active)
same,Potency,[4],3.72 µM (active)
CC(C)c1cc(C(C)C)c(CC(=O)NS(=O)(=O)Oc2c(C(C)C)cccc2C(C)C)c(C(C)C)c1,activation,[1],11.6% and 19%
same,Potency,[2],inactive
same,Potency,[3],inactive
same,viability,[5],106%
same,Potency,[6],10.5 µM (active)
same,Potency,[7],5.25 µM (active)
same,Potency,[8],7.42 µM (active)
same,Potency,[9],inactive
same,Potency,[10],8.33 µM (active)
same,Potency,[4],inactive
